Data reported in PubChem BioAssay.
Activity calls are given as the source filed them.

Assay: changes in parasitized red cell lysis, either direction – P. falciparum Indochina, OD700, 3 h, PSAC antagonist project, primary screen (AID 1156)
Settings: P. falciparum-infected erythrocytes, osmotic lysis, higher = more signal, called active from +8 up or from −8 down

z-score, inactive:
C=CCC1=C[C@H]2[C@H]([C@@H]3C=C[C@]2(CC=C)C(=O)[C@]32CO2)[C@@]2(CO2)C1=O 1.16
Cc1ccc(S[C@]2(C(=O)O)CC(=O)N(Cc3ccccc3)[C@@H]2c2ccc(CO)cc2)cc1 1.09
CCCNC(=O)[C@@H]1c2ccccc2C(=O)N(Cc2cc(F)cc(C(F)(F)F)c2)[C@H]1c1ccc(CO)cc1 0.064
O=C1c2ccccc2[C@](Cc2ccccc2I)(C(=O)O)[C@H](c2ccc(CO)cc2)N1C1CCCCC1 0.974
[N-]=[N+]=NCc1ccccc1C[C@]1(C(N)=O)N=C(c2ccc(OCCCO)cc2)O[C@H]1c1ccccc1CN=[N+]=[N-] 1.82
CO[C@H]1COC(=O)[C@H](C)NC(=O)CC=C[C@@H](C)[C@H](NS(=O)(=O)c2ccc(C)cc2)COC(=O)[C@@H](OCc2ccccc2)C=C[C@@H]1C 0.416
COC(=O)c1c(CC[C@@H](CO)NC(=O)N[C@H](Cn2cc(-c3cncn3C)nn2)C(C)C)oc(C(C)=O)c1C(=O)OC -0.181
C=C(COC)/C(=C/C[C@@H](OC(C)=O)c1cccc(OCCO)c1)c1cc(C(=O)OC)ccc1OC 0.363
CC(C)[Si]1(C(C)C)O[C@@H](c2ccccc2)c2cc(C3CC3)nc(-c3ccc(Oc4ccccc4)cc3)c21 1.08
